Assay: small molecules boosting NK-mediated OVCAR3 lysis – imaging, primary NK cells, calcein-AM imaging, primary screen (AID 1508625);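 also: compound given to NK cells 16 h before adding targets at 1.5 to 1 ratio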;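 as to z-score: more negative robust z means stronger NK killing of tumor cells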
Settings: OVCAR3 lysis by primary NK cells, at 5 µM; z-score: measured here: robust Z-score, single-point normalisation

Compound | corrected activity, negative = more killing | z-score
CC1(C)CC(=O)C(CCC(=O)c2ccccc2)C(C)(C)N1 (configuration not stated) | -2.46% | -0.733
CCOC(=O)c1c(NC(=O)c2ccccc2F)sc(C(=O)Nc2cccc(Cl)c2)c1C | -1.46% | -0.517
CC(C)c1ccc(CNc2c([N+](=O)[O-])c(=O)oc3ccccc23)cc1 | -0.839% | -0.312
O=C(CCCn1c(=S)[nH]c2cc3c(cc2c1=O)OCO3)NCCCN1CCOCC1 | -7.74% | -2.05
O=C1OC(c2cccc(Cl)c2)=NC1=Cc1ccc(F)cc1 | -4.47% | -1.9
CCN(C(=O)c1cc2c(=O)n3cccc(C)c3nc2s1)c1ccccc1 | -6.23% | -1.77
O=C(NC1CCCCC1)c1nn2c(C(F)(F)F)cc(-c3ccco3)nc2c1Br | -4.13% | -1.55
Cc1nn2c(N)cc(-c3ccccc3)nc2c1-c1ccccc1 | -0.835% | -0.365
O=C(c1ccc2c(=O)n(Cc3ccco3)c(=S)[nH]c2c1)N1CCOCC1 | -3.78% | -1.2
CC(Oc1cccc(Cl)c1)C(=O)NC1CC(C)(C)NC(C)(C)C1 (configuration not stated) | 0.623% | 0.347
CCOC(=O)c1c(-c2ccccc2)csc1NC(=O)CSc1nc2ccccc2o1 | 25.2% | 7.82
COc1ccc(C=NNC(=O)c2cc(C34CC5CC(CC(C5)C3)C4)[nH]n2)cc1O | 0.0734% | 0.0321
O=C(c1cccc(NS(=O)(=O)Cc2ccccc2)c1)N1CCOCC1 | -1.7% | -0.945
COC(=O)c1ccc(CN2CCN3CCCC3C2C)cc1 (configuration not stated) | -3.15% | -1.38
Cc1cc(C)c2oc(-c3ccc(C)c(N=Cc4cccc([N+](=O)[O-])c4O)c3)nc2c1 | -14.1% | -2.97
CC(C)=NNC(=O)C(=O)Nc1cccc(Cl)c1 | -3.01% | -1.56
Cc1ccc(S(=O)(=O)n2nc(OC(=O)c3ccc(C)c(C)c3)cc2N)cc1 | -5.25% | -1.67
CCCCOc1ccc(C(=O)N2N=C(C)CC2(O)C(F)(F)F)cc1 (configuration not stated) | -6.48% | -2.66
CC(C)(C)c1ccc(-c2nc3cc(NC(=O)Cc4ccccc4)ccc3o2)cc1 | -3% | -1.06
CCOc1ccc(Br)cc1S(=O)(=O)N1CCN(c2ccc(C)cc2C)CC1 | -1.21% | -0.676
COc1ccc(-c2ccc3c(N)c(C(=O)NCc4ccc(C(F)(F)F)cc4)sc3n2)cc1 | -1.13% | -0.339

Compound | corrected activity, negative = more killing | z-score
CCC(Cc1ccccc1)NS(=O)(=O)c1ccc(F)c(C(=O)Nc2ccc(C)c(F)c2)c1 (configuration not stated) | -2.04% | -0.551
CCOc1ccc(NC(=O)C2c3ccccc3Oc3ccccc32)c([N+](=O)[O-])c1 | -0.899% | -0.37
CCN(CC)c1cc(O)c2c(c1N)C(=O)c1ccccc1C2=O | -2.05% | -0.772
COc1ccc(CN2c3cccc[n+]3CC2(O)c2ccc(Cl)cc2)cc1 (configuration not stated) | 0.199% | 0.0419
CC(C)NC1CCCc2c1[nH]c1ccc([N+](=O)[O-])cc21 (configuration not stated) | -0.558% | -0.244
Cc1ccc(-n2cnc3cc(C(=O)NC4CCCC4)ccc32)cc1Cl | -3.42% | -0.921
O=C(Cn1cnc2sc3c(c2c1=O)CCCC3)NCCCC(=O)Nc1ccccc1F | -3.19% | -1.01
O=c1nc(C=Cc2ccc(Br)cc2)cc(C(F)(F)F)[nH]1 | 0.858% | 0.256
CCOc1cc(C=c2sc3nc4ccccc4n3c2=O)ccc1O | -2.97% | -1.26
CCOC(=O)C1=C(N)OC2=C(C(=O)CC(C)(C)C2)C1c1ccccc1[N+](=O)[O-] (configuration not stated) | -1.89% | -0.587
Nc1nc(OCC(F)(F)F)cc(OCC(F)(F)F)n1 | -6.92% | -1.46
CCN(c1ccccc1C(=O)O)S(=O)(=O)c1cccc2nsnc12 | -4.09% | -1.22
CCOc1cc(C(=S)N2CCCCC2)ccc1OC(=O)c1ccc([N+](=O)[O-])cc1 | 0.525% | 0.163
COc1cccc(NS(=O)(=O)c2ccc3c(c2)[C@H]2C=CC[C@H]2[C@@H](c2ccccc2Cl)N3)c1 | -8.83% | -2.64
Cc1ccc(-c2cc(C(=O)NN=Cc3cccnc3)[nH]n2)cc1 | -3.53% | -1.54
Cc1ccc(C(=O)Oc2ccc(C(=S)N3CCOCC3)cc2)cc1 | -4.83% | -1.5
O=C1OC(c2ccccc2Cl)=NC1=Cc1ccccc1F | -3.5% | -1.49
CC(C(=O)O)N1C(=O)C2C3CCC(C3)C2C1=O (configuration not stated) | 1.01% | 0.359
CCCNS(=O)(=O)c1ccc(F)c(C(=O)Nc2cc(C)ccc2OC)c1 | -6% | -1.62
Cc1ccc(C(=O)COC(=O)c2ccc(N3C(=O)C4CCC(C)CC4C3=O)cc2)cc1[N+](=O)[O-] (configuration not stated) | -2.55% | -1.37
